Screens (PubChem BioAssay)
Hits are enriched below; roughly 19% of the tested compounds scored in any of these assays.
HT1080 IDH1KD tx = qHTS for induction of synthetic lethality in tumor cells producing 2HG: qHTS for the HT-1080-IDH1KD cell line; Potency, µM (titrated, usually from 46.1 µM), for inactives: at the highest dose activity, negative = toxicity, actives largely listed as cytotoxic; 360,000 tested, 2% active; HT-1080 IDH1 knockdown viability, ATP luminescence, 48 h;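 note: potency is the fitted concentration of half-maximal effect; 0% = DMSO wells and -100% = cell-free medium wells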
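Luminescent ATP read-out (CellTiter-Glo, 10 min at room temperature) after 48 h compound exposure at 37 °C gave viability of IDH1-knockdown HT-1080 cells. Activity was normalised to DMSO and cell-free wells, then fitted as concentration-response curves.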
DT40 TDP1 no CPT = qHTS for Inhibitors of human tyrosyl-DNA phosphodiesterase 1 (TDP1): qHTS in cells in absence of CPT | DT40 Tdp1-/- hTDP1 cells, no CPT, ATP luminescence, 48 h | Potency, µM (series often up to 46.2 µM), for inactives: at the highest dose activity change, negative = growth inhibition, most hits filed as inhibitors | AID 686978, 2013 | 420,000 tested, 15% active; note: potency is the fitted concentration of half-maximal effect; nearly all actives have a fitted effect of over 55% in size
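Chicken DT40 Tdp1-/- cells complemented with human TDP1, screened without camptothecin (DMSO vehicle only), 400 cells/well. Compounds pin-transferred, cells incubated at 37 °C for at least 48 hr. Growth read as ATP-dependent luminescence (CellTiter-Glo, 30 min at RT).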
TDP1 cell CPT = qHTS for Inhibitors of human tyrosyl-DNA phosphodiesterase 1 (TDP1): qHTS in cells in presence of CPT; chicken DT40 Tdp1-/-;hTDP1 cells + 20 nM CPT, ATP luminescence, 48 h; Potency, µM (series often up to 46.2 µM), for the others: at the top dose activity change, negative = growth inhibition, actives largely listed as inhibitors; 420,000 tested, 12% active; note: potency is the fitted concentration of half-maximal effect; nearly all actives have a fitted effect of over 55% in size
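Cell growth measured by CellTiter-Glo luminescence after a minimum 48 h, 37 C compound exposure with 20 nM CPT in Tdp1-knockout DT40 cells stably expressing hTDP1, seeded 400/well; qHTS titration format.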
HT1080NT lethal = qHTS for induction of synthetic lethality in tumor cells producing 2HG: qHTS for the HT-1080-NT fibrosarcoma cell line; 360,000 tested, 1.6% active; Potency, µM (highest dose often 46.1 µM), for inactives: at the highest dose activity, negative = less viability, most hits filed as cytotoxic; HT-1080-NT fibrosarcoma viability, CellTiter-Glo ATP luminescence, 48 h;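 note: NT is the 2HG producing partner of a matched IDH1 knockdown line; potency is the fitted concentration of half-maximal effect; 0% = DMSO-treated cells and -100% = media-only wells without cells; nearly all actives have a fitted effect of over 55% in size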
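Viability of the 2HG-overproducing fibrosarcoma line after 48 hours of compound exposure at 37 degrees C was determined by luminescence with CellTiter-Glo, and concentration-effect curves were then fitted and categorized.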
IL1B secr inh = qHTS for Inhibitors of Inflammasome Signaling: IL-1-beta AlphaLISA Primary Screen; 360,000 tested, 4.7% active; THP-1 LPS/ATP IL-1B secretion, AlphaLISA, 16 h; hits give low values; AID 743279, 2014; activity change, % at 57.5 µM; in the data active = activity change below about -50%; inconclusive = mostly about -30% to -49%
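Secreted IL-1B measured by AlphaLISA bead assay after 16 h compound exposure of THP-1 cells; compounds (final up to 57.5 uM) added 1 h before LPS (250 ng/mL) and ATP (1.25 mM) stimulation; lower signal means less secretion.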
* marks the source's active call; other numbers are inactive results; i = inactive; ? = inconclusive; nt = not tested or not shown; [ ] = dose if it differs, or a comment. Unless noted, calls come from the whole dose curve; as a rule, active = well fitted curve in the direction sought with a large enough effect; inconclusive = small, poorly fitted or top-dose-only effect, or another doubt; inactive = no such curve, though single readings can be large; an effect the other way counts as inactive or inconclusive. Unless noted, % is set by controls: 0 for no effect and ±100 for the full control effect.

SMILES | HT1080 IDH1KD tx | DT40 TDP1 no CPT | TDP1 cell CPT | HT1080NT lethal | IL1B secr inh
CCOC(=O)C1=C(C)OC(N)=C(C#N)C1c1cccc(C)c1 (configuration not stated) | 2% | -1% | 0% | 2% | 5
Cc1ccc(C(=O)Nc2cccc(S(=O)(=O)N3CCCC3)c2)o1 | -1% | 8% | -15% | 11% | 8
COc1ccc(OC)c(NC(=O)COC(=O)c2c3c(nc4ccccc24)CCCC3)c1 | ? | 21µM* | 23µM* | ? | 6
Cc1c(CNCCc2ccccc2Cl)c(C(=O)O)c(C)n1-c1ccccc1 | -2% | -23% | -15% | -7% | -4
Cc1c(Cl)cccc1NC(=O)CSc1nccn1C | 9% | 19% | -8% | 22% | -16
COc1ccc2[nH]c3c(c2c1)CCN1C(=O)C(CC(=O)NCc2ccco2)C[C@H](C(=O)N(C(C)C)C(C)C)[C@@]31C (some centres not stated) | -8% | ? | ? | -5% | -26
Cc1cccc(C2NC(c3cccc(C)c3)C([N+](=O)[O-])C(C)(C)C2[N+](=O)[O-])c1 (configuration not stated) | 8% | 16µM* | ? | 4% | -8
O=C(NNC1=Nc2cccc3cccc1c23)c1ccc(Br)cc1 | -29% | 13µM* | 12µM* | 0% | 55
CC(=O)CCc1ccc(OCC(O)CNC2CCCc3ccccc32)cc1 (configuration not stated) | 1% | ? | ? | 1% | -11
O=C(Nc1ccc(CN2CCOCC2)cc1)c1cccc(-c2cc3ccccc3oc2=O)c1 | ? | ? | 16µM* | -25% | ?
COc1ccc(/C=C/c2ccnc3ccccc23)c(OC)c1 | nt | 18µM* | 22µM* | nt | nt
O=C1S/C(=C/c2ccc(N3CCOCC3)o2)C(=O)N1Cc1c(F)cccc1Cl | -19% | -28% | ? | -12% | 0
CCOC(=O)N1CCC(n2c(SCC(=O)Nc3ccccc3OC)nc3ccccc3c2=O)CC1 | -15% | ? | ? | 0% | -1
Cc1ccc(NC(=O)c2cc(-c3ccc(C)o3)nc3ccccc23)cc1 | ? | ? | ? | ? | 19
COc1ccc(CN=C(C)c2c(C(F)(F)F)[nH]n(-c3nc4ccccc4s3)c2=O)cc1 | -6% | ? | 5% | -7% | 8
Cc1ccc(NC(=O)CN(C)S(=O)(=O)c2ccc(Br)s2)cc1F | -11% | ? | 2% | -11% | -62*
CC1CCCN(c2c3c(nc4ccccc24)CCCC3)C1 (configuration not stated) | 7% | ? | ? | 10% | -89*
O=C(COC(=O)c1ccc(NS(=O)(=O)c2cccs2)cc1O)NCc1ccccc1 | 3.7µM* | 3.3µM* | 4.6µM* | 2.6µM* | 40
COCCOC(=O)c1c(-c2ccccc2)c(-c2ccccc2)nn(C)c1=O | nt | 21µM* | ? | nt | nt
CC1CCc2c(sc(NC(=O)COC(=O)c3ccc(NC(=O)CC#N)cc3)c2C#N)C1 (configuration not stated) | 8% | -17% | 19% | -9% | -1
Cc1cccc(N2CCN(c3ncnc4c3nc3n4CCCCC3)CC2C)c1 (configuration not stated) | nt | 9.2µM* | 7.3µM* | nt | nt
O=C(OCc1cn([C@H]2CN(C(=O)c3cccs3)[C@@H](c3ccccc3)C[C@@H]2O)nn1)c1ccccc1 | 1% | 15µM* | ? | -1% | 21
NC(=NCc1ccccc1)NN=Cc1ccnc2ccccc12 | ? | ? | 21µM* | ? | -110*
CCN(CC)CCN(C(=O)c1ccc(C(=O)c2ccccc2)cc1)c1nc2c(OC)cccc2s1 | -13% | -23% | ? | -18% | -66*
CC(=O)n1c2ccccc2c2c1c1ccccc1n2C | ? | -23% | -19% | 23µM* | 0
SMILES | HT1080 IDH1KD tx | DT40 TDP1 no CPT | TDP1 cell CPT | HT1080NT lethal | IL1B secr inh
CNC(=O)CSc1nnc(-c2cccc(S(=O)(=O)N3CCOCC3)c2)n1-c1ccc(F)cc1 | -4% | -3% | -13% | 1% | 24
CCCCCNC(=O)c1cc(S(=O)(=O)N2CCCC2)ccc1F | 20% | -39% | ? | 1% | 35
CCOC(=O)c1[nH]c2ccc(OC)cc2c1NC(=O)c1cccc(OC)c1 | -2% | ? | 23µM* | -1% | -16
COc1ccccc1C(=O)NCCC(=O)N1CCN(C(C)=O)CC1 | 22% | -1% | 6% | -4% | -11
Cc1cccc(NC(=O)c2c([N+](=O)[O-])c(C(C)(C)C)nn2C)c1 | 1% | -26% | -1% | 11% | 19
CCOC(=O)C1CCCN(C(=O)CSc2ccc(Br)cc2)C1 (configuration not stated) | -6% | 18µM* | 13µM* | 11% | -8
COc1ccc(Cl)cc1NC(=O)c1c(NCc2ccc(C)o2)sc2c1CCCCC2 | nt | 15µM* | 9.2µM* | nt | nt
O=C(Nc1nc2ccccc2s1)c1ccccc1 | -12% | -25% | ? | -2% | 1
CN(C)CCCN(C(=O)c1ccc(Cl)s1)c1nc2cc3c(cc2s1)OCO3 | ? | ? | ? | 18µM* | -98*
S=C(NCCc1ccccc1)Nc1ccccc1N1CCOCC1 | -2% | ? | ? | -15% | -8
CCOc1ccc(Nc2cc(C)nc3ccc(C)cc23)cc1 | ? | ? | 23µM* | 29µM* | -88*
O=C(c1ccccc1F)N1CCN(Cc2ccc3c(c2)OCO3)CC1 | -17% | -25% | 11% | 1% | -67*
COc1cccc(C2CC(=O)Nc3cc(C)c(C)cc32)c1 (configuration not stated) | -25% | 15µM* | ? | ? | 38
S=C(NCC1CCCO1)Nc1ccc(Cl)c(Cl)c1 (configuration not stated) | -11% | 23µM* | ? | 0% | -11
CC(=O)Nc1cccc(C(=O)OCC(=O)NC(=O)NC2CCCC2)c1 | -6% | ? | ? | 1% | 39
COc1ccc(CC(=O)N2CCc3cc(OC)c(OC)cc3C2COc2ccc(F)cc2)cc1 (configuration not stated) | nt | 16µM* | 13µM* | nt | nt
COCCn1c(C)cc(C(=O)COc2nc3ccccc3nc2C)c1C | -29% | 15µM* | 16µM* | -12% | -18
O=C(CSc1n[nH]c(-c2ccccc2)n1)NCc1cccc(C(=O)O)c1 | 18% | 0% | 10% | 24% | 6
N#C/C(=C\c1ccc(OCc2ccccc2)cc1)C(=O)Nc1ccc(C(=O)O)cc1 | 16% | -14% | -8% | 22% | -12
